Assay outcomes deposited in PubChem by National Center for Advancing Translational Sciences (NCATS).
The full list was thinned out, with hits kept by preference.
FBPA Giardia inh: qHTS Assay for Inhibitors of Fructose-1,6-bisphosphate Aldolase from Giardia Lamblia. Potency, µM (doses to about 59.6 µM), without a hit: top-dose activity, negative = inhibition, actives largely listed as inhibitors. 0.71% of 290,000 active. AID 2451, 2010. purified Giardia FBPA; also: potency is read from the fitted curve at half-maximal effect; % is scaled to controls: 0 for no effect and ±100 for the full control effect; nearly all actives have a fitted effect of over 55% in size
Target sequence (A8B2U2 whole entry, looked up): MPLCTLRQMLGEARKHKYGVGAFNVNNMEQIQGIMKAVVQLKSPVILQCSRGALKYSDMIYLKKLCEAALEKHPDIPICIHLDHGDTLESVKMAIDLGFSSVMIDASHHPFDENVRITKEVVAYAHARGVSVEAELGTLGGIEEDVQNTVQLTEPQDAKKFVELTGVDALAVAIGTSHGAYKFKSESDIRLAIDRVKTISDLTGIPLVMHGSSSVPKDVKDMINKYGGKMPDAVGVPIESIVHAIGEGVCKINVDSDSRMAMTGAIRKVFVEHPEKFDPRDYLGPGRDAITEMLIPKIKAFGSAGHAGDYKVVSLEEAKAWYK
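Giardia FBPA (40 nM reagent) was preincubated 10 min at RT with compound (up to 57.5 uM final), then substrate plus GAPDH/TPI/NAD/arsenate coupling system with diaphorase/resazurin was added; resorufin fluorescence (525/598 nm) was read after 20 min.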
Shiga toxin inh: A qHTS for Small Molecule Inhibitors of Shiga Toxin | AID 2315, 2010 | 9.2% of 290,000 active | inhibition, % at 38.7 µM | Vero cells, Shiga toxin protein synthesis inhibition reporter; in the data active = inhibition mostly above about 28%, no sharp cut-off; inactive = mostly below about 43%; also: 0% is about no effect
RE007 growth inh: qHTS Assay for Inhibitors of the HIV-1 protein Vpr. Potency, µM (doses to about 92.2 µM), inactives show at the highest dose activity change, negative = less growth, hits mostly inhibitors. 0.21% of 360,000 active. AID 651644, 2012. S. pombe RE007 Vpr strain, BacTiter-Glo ATP luminescence, 24 h; active = well fitted falling curve with a large enough effect; inconclusive = small, poorly fitted or top-dose-only effect; inactive = no such curve, though single readings can be large or run the other way; also: potency is read from the fitted curve at half-maximal effect; % is scaled to controls: 0 for no effect and ±100 for the full control effect; nearly all actives have a fitted effect of over 50% in size
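Fission yeast strain RE007, carrying one chromosomally integrated HIV-1 vpr copy, was seeded at OD 0.01 in PMG+AL medium with 23 nL pinned compound. After 24 h at 30 °C and 99% humidity, viability was read by BacTiter-Glo luminescence.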
Cycloheximide cs: Cycloheximide Counterscreen for Small Molecule Inhibitors of Shiga Toxin | cell reporter, cycloheximide protein synthesis inhibition counterscreen | max response, % | 12% of 300,000 active | AID 2314, 2010; in the data active = max response mostly above about 13%, no sharp cut-off; inactive = mostly below about 14%; also: read at 38.3 µM for the half of the compounds with a filed dose; 0% is about no effect
LmPK inh: qHTS Assay for Inhibitors of Leishmania Mexicana Pyruvate Kinase (LmPK). 0.37% of 290,000 active. purified LmPK, Kinase-Glo ATP luminescence, 1 h. Q27686. Potency, µM (series often up to 57.5 µM), without a hit: at the highest dose activity change, negative = inhibition, usual class: inhibitors; also: potency is read from the fitted curve at half-maximal effect; % is scaled to controls: 0 for no effect and ±100 for the full control effect
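Purified LmPK (0.1 nM) converted ADP (0.1 mM) to ATP with PEP (0.5 mM) in imidazole buffer pH 7.2 with KCl and MgCl2, 1 h at room temperature. ATP was read by Kinase-Glo luminescence; data normalized to uninhibited and no-enzyme controls.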
Tb PYK inh: qHTS of Trypanosoma Brucei Inhibitors. pyruvate kinase (Trypanosoma brucei), Q57TT1. TbPYK enzyme, Kinase-Glo Plus ATP luminescence, 45 min. Potency, µM (top dose mostly 76.8 µM), for the others: top-dose activity, negative = inhibition, hits mostly inhibitors. 0.12% of 410,000 active. AID 624173, 2012; also: potency is read from the fitted curve at half-maximal effect; % is scaled to controls: 0 for no effect and ±100 for the full control effect; nearly all actives have a fitted effect of over 50% in size
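Luminescent Kinase-Glo Plus end-point after 45 min room-temperature reaction of T. brucei pyruvate kinase started with 130 uM ADP (final). Buffer TEA 50 mM pH 7.2 with KCl, MgCl2, BSA, Tween-20; titration-based qHTS with fitted concentration-effect curves.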
Starred values were filed as active, the others as inactive; ? = inconclusive; . = not tested or not shown; + = active, no number; [ ] = dose if it differs, or a comment. Unless noted, calls follow the shape of the dose curve; as a rule, active = well fitted curve in the direction sought with a large enough effect; inconclusive = small, poorly fitted or top-dose-only effect, or another doubt; inactive = no such curve, though single readings can be large; an effect the other way counts as inactive or inconclusive.

SMILES	FBPA Giardia inh	Shiga toxin inh	RE007 growth inh	Cycloheximide cs	LmPK inh	Tb PYK inh
COc1cccc(NC(=O)c2ccc(NC(C)=O)cc2)c1	-6%	20	14%	33*	-16%	6%
Oc1ccc(Cl)cc1/C=C/c1ccc2cccc(O)c2n1	-23%	61*	?	29*	1%	-6%
COc1ccc(OCc2cc(C(=O)N(C)Cc3cc(C)no3)no2)c(Cl)c1	-1%	99*	7%	72*	9%	1%
O=C(Nc1cccc(Cl)c1)Nc1nccs1	-1%	98*	17%[3.69 µM]	69*	0%	.
C=CCOc1cccc(C(=O)N2CCCC(CCC(=O)NCc3ccccc3F)C2)c1 (stereo unspecified)	-1%	73	-6%	29*	-3%	3%
CN(C)CCCN=c1cc(-c2ccccc2)oc2ccc(Cl)cc12	-2%	27	?	14*	9%	1%
CCN(c1ccc(OC)cc1)S(=O)(=O)c1ccc2c(c1)CC(C)N2C(=O)C1CC1 (stereo unspecified)	-1%	5	-2%	22*	2%	-4%
Cc1cccc(C)c1NC(=O)C1(C)CSCC(=O)N1CCc1ccccc1F (stereo unspecified)	.	.	-5%	.	.	.
O=C(NCCC1=CCCCC1)c1ccc(Cl)cc1	-4%	46	.	33*	0%	.
Cc1ccc(Nc2nc3c(c(=O)[nH]c(=O)n3C)n2Cc2ccc(F)cc2)cc1	2%	26*	0%	13*	1%	1%
O=C(CCl)N=c1sccn1Cc1ccc(Cl)cc1Cl	1%	18	12%	28*	9%	-1%
COc1cc2ccccc2cc1C(=O)Nc1ccc(N2CCN(C)CC2)cc1	1%	60	1%[3.69 µM]	43*	-2%	.
CC(=NNC(=O)c1ccncc1)c1cccc(Br)c1	.	.	-4%	.	.	-7%
O=[N+]([O-])c1cccn2cc(-c3ccc(Br)cc3)nc12	3%	67*	-17%	44*	5%	0%
CC(=O)C1=C(c2ccc(Cl)c(Cl)c2)N(C(C)=O)n2cnnc2S1	.	.	.	.	.	3%
CCOC(=O)c1[nH]c2ccccc2c1NC(=O)c1ccc(Br)cc1	.	.	.	.	.	-3%
N/C(=N\OC(=O)COc1ccc(Br)cc1Cl)c1ccccn1	2%	45	-14%	50*	-21%	-13%
COc1ccc2c(C(=O)CN3CCSCC3)c[nH]c2c1	-21%	40*	-13%	32*	0%	1%
COc1ccc2c(CC(=O)OCC(=O)N3CCc4ccccc43)coc2c1	-1%	33	-12%	8	3%	-21%
Cc1ccc(N=c2c([N+](=O)[O-])nn(-c3ccccc3)n2O)c(C)c1	-27%	98*	4%	32*	-2%	-9%
Cc1c(Cl)cccc1-n1ncc(C(=O)NC2CCCC2)c1C1CCN(C(=O)OC(C)(C)C)CC1	.	.	.	.	.	4%
CCc1ccc(Cn2ncc3c(C(=O)O)cc(C)nc32)cc1	.	.	-2%	.	.	5%
CCCNc1ccc(C(=O)OCC)cc1[N+](=O)[O-]	4%	83*	-7%	52*	5%	3%
Oc1ccccc1Nc1nc2ccccc2n2nnnc12	.	.	.	.	.	4%
COC(=O)c1ccc(N2CCN(C)CC2)c(NC(=O)COc2ccccc2Cl)c1	.	-11	1%	0	-6%	2%
SMILES	FBPA Giardia inh	Shiga toxin inh	RE007 growth inh	Cycloheximide cs	LmPK inh	Tb PYK inh
Cc1ccc(NS(=O)(=O)c2c(C)[nH]c(C)c2C(=O)N2CCCCC2)cc1F	.	-13	-4%	-9	-7%	-3%
COc1cc(OC)cc(C(=O)Oc2ccc(/C=N/Nc3nc4ccccc4s3)cc2OC)c1	-13%	124*	-2%	48*	-2%	-23%
C/C(=N\NC(=O)c1ccn(C)n1)c1cccc(NC(=O)c2ccc(C)s2)c1	-6%	77*	-6%	32*	0%	2%
CN(Cc1ccc2c(c1)CCCN2C)C(=O)[C@H]1O[C@@H](n2cnc3c(N)ncnc32)[C@H](O)[C@@H]1O	.	.	-2%	.	.	7%
O=C(C1CCN(S(=O)(=O)Cc2ccccc2)CC1)N1CCN(c2cccc(Cl)c2)CC1	.	.	.	.	.	3%
COC(=O)C1CCN(C2CN(Cc3ccccc3)S(=O)(=O)C2)CC1 (stereo unspecified)	.	.	-10%	.	.	1%
Cc1ccc(NC(=O)c2nc3nccc(C)n3n2)c(C)c1	11%	80*	-20%	30*	-4%	1%
COc1ccc(NC(=O)c2ccc(NC(=O)c3nc4nc(C)cc(C)n4n3)cc2)cc1	.	.	3%	.	.	5%
Cc1c(C(=O)NCc2ccccc2)sc2nc3n(c(=O)c12)CCC3	.	.	.	.	.	-3%
O=C(Nc1cccc2c1CCCC2)c1cccc(F)c1	3%	-5	7%	-3	-1%	0%
Cc1ccc2nc(NCc3ccccc3Cl)c3nnnn3c2c1	.	.	.	.	.	1%
CN=C1N[C@H](c2ccccc2)N(c2ccccc2)S1	22µM*	28	.	27*	.	.
CC(=C/c1ccccc1)/C=N/NC(=O)c1cnccn1	1%	51*	-17%	30*	-1%	0%
O=C(c1ccc2oc(Cc3ccc(Cl)cc3)nc2c1)N1CCCCC1CCO (stereo unspecified)	.	13	9%	17	-4%	1%
CCOc1ccc(NC(=O)Nc2cc(-c3ccccc3)sc2C(=O)OC)cc1	-4%	3	-12%	5	0%	-1%
Cc1ccc(-c2nnc(-c3cccc(Br)c3)o2)cc1	0%	42*	-15%	26*	1%	0%
O=C(CC1C(=O)NCCN1CC1CCCCC1)NCc1ccc(F)cc1F (stereo unspecified)	1%	41*	4%	20*	3%	2%
O=C1OC(O)c2cccc3cccc1c23 (stereo unspecified)	.	.	15%	.	.	-9%
CC(NC(=O)COC(=O)c1ccc[nH]c1=O)c1ccccc1 (stereo unspecified)	.	.	-18%	.	.	4%
O=C1N/C(=N/Nc2ccccc2)S/C1=C\c1ccccc1	?	37	86%	22*	-27%	-17%
CSc1cccc(NC(=O)Nc2ccccc2)c1	0%	95	2%	34*	5%	1%
CCOC(=O)c1c(C)[nH]c(C(=O)OCC(=O)NCc2ccco2)c1C	.	.	-6%	.	.	1%
